This is an account of results in PubChem BioAssay (NCI).

The panel holds about 83,000 compounds, 20% with a hit somewhere; the sample as a whole holds those more often.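 A percent growth of 40 corresponds to 60% growth inhibition; 0 means no net growth; -100 means all cells died. Active threshold: below 10.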 Values without a mark were called inactive. The source made the active and inactive calls.

In this assay the test system is NCI-H460 lung. Kind of assay: NCI-60 one-dose screen, 48 h (100 = growth as untreated, 0 = no growth, -100 = all killed). To be noted: 10 µM.
For the molecule `CC(=O)Nc1ccc(-c2cn(-c3cccc(C(=O)Nc4cc(C(F)(F)F)cc(C(F)(F)F)c4)c3)nn2)cn1`, the growth was -71.6% (active).
To `NS(=O)(=O)c1ccc(N=Nc2c(O)n(CC(=O)Nc3ccccc3Br)c3ccccc23)cc1` belongs 26.4%; to `N#Cc1c(Cl)nc(SCc2ccc(F)cc2)nc1-c1ccc(F)cc1`, 103%; to `CN(C)c1ccc(/C=C/C(=O)c2ccc(NC(=O)CN3C(=O)NC(C)(c4ccccc4)C3=O)cc2)cc1` (stereo not drawn), 73.7%.
To `Cc1cc(C)nc(NS(=O)(=O)c2ccc(N/C(N)=N/c3nccc(-c4cccs4)n3)cc2)n1` belongs 99.2%.
With `COc1ccc(/C=C/C(=O)c2ccc(N3CCN(C)CC3)cc2)c(C(F)(F)F)c1` the figure was 11.2%.
On to `Clc1ccc(/C=N/Nc2ncnc3sc4c(c23)CCN(Cc2ccccc2)C4)cc1`, for which the growth is -75.6% (active).
To `COc1cccc(/C=N/NC(=O)c2ccc3nc(-c4ccc(Cl)cc4)[nH]c3c2)c1O` belongs -84.4% (active); to `COc1ccc(-c2nc(S(=O)(=O)c3ccc(C)cc3)c(S(=O)(=O)CC(=O)N(C)Cc3ccccc3)o2)cc1`, 82.6%; to `CC1=C2C(=C[C@@](C)(CO)[C@@H]2O)/C(=N\N)[C@](C)(O)C12CC2`, -6.47% (active).
To `CC(=O)c1ccc(Nc2nc(SC(C)C)nc(-c3ccccc3)c2C#N)cc1` belongs 20.2%.
To `CCN1CCN(Cc2ccc(NC(=O)c3cccc(-n4cc(-c5ccc(NC(C)=O)nc5)nn4)c3)cc2C(F)(F)F)CC1` belongs 100%; to `CC(C)c1ccc(C(=O)Nc2sc3c(c2C(N)=O)CCC(=O)C3=O)cc1`, 97.5%.
